From article PMC5540273 (PLoS ONE, 2017)

Experiments:
Conditions in all cases: concentration: 1 μM, replicates: in singlicate; n = 1
[1] = tested on: CAMK1B
[2] = tested on: CAMK1D
[3] = tested on: CAMK1G
[4] = tested on: CAMK1
[5] = tested on: CAMK2A
[6] = tested on: CAMK2B
[7] = tested on: CAMK2D
[8] = tested on: CAMK2G
[9] = tested on: CAMK4
[10] = tested on: CAMKK1
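Also: KINOMEscan kinase panel screen.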

| SMILES | %Inh [1] | %Inh [2] | %Inh [3] | %Inh [4] | %Inh [5] | %Inh [6] | %Inh [7] | %Inh [8] | %Inh [9] | %Inh [10] |
| --- | --- | --- | --- | --- | --- | --- | --- | --- | --- | --- |
| COc1ccc(Nc2nccc(-c3cccc(NC(=O)c4cc5cc(F)ccc5[nH]4)c3)n2)cc1 [GSK1229782] | 0% | 20% | 13% | 36% | 0% | 0% | 23% | 34% | 0% | 20% |
| Cc1nnc(-c2ccc3occ(-c4ccc(S(C)=O)cc4)c3c2)[nH]1 (centres unmarked) | 1% | 15% | 23% | 9% | 4% | 12% | 10% | 12% | 0% | 14% |
| Nc1nc(-c2nccs2)c(-c2ccnc3ccccc23)s1 [GW693542] | 7% | 27% | 0% | 30% | 0% | 0% | 0% | 13% | 0% | 6% |
| CC1=C(C(=O)Nc2cc3cn[nH]c3cc2F)C(c2ccc(C(F)(F)F)cc2)CC(=O)N1 (centres unmarked) [GSK429286] | 8% | 7% | 0% | 0% | 0% | 0% | 0% | 24% | 0% | 17% |
| O=S(=O)(c1ccc(-c2ccnc3[nH]ccc23)cc1)N1CCCC1 [GSK846226] | 30% | 31% | 33% | 39% | 47% | 12% | 44% | 34% | 0% | 2% |
| COc1ccccc1-c1ccc2c(NC(=O)C3CC3)n[nH]c2n1 [SB-711239] | 33% | 12% | 27% | 4% | 0% | 0% | 16% | 9% | 0% | 9% |
| COc1cc2ncnc(Nc3ccc4nc(-c5ccccc5)[nH]c4c3)c2cc1OC.Cl [GW282450] | 0% | 20% | 0% | 29% | 0% | 0% | 1% | 24% | 0% | 11% |
| COc1cccc(-c2cc(-c3c[nH]nc3-c3ccccn3)ccn2)c1 [GW680338] | 22% | 14% | 0% | 0% | 0% | 0% | 16% | 15% | 0% | 0% |
| O=C(O)COc1ncnc2cc(-c3ccc4[nH]ncc4c3)sc12 | 7% | 0% | 31% | 0% | 0% | 0% | 26% | 17% | 7% | 34% |
| Cl.NC(=O)c1cccc(Nc2nccc(Nc3ccc(Oc4cccc(Cl)c4)c(Cl)c3)n2)c1 [GW659008] | 0% | 17% | 9% | 25% | 0% | 0% | 5% | 16% | 0% | 0% |
| COc1cc2nccc(Nc3ccc(NC(=O)c4ccc(C)cc4)c(O)c3)c2cc1OC.Cl [GW440132] | 0% | 20% | 6% | 15% | 0% | 0% | 17% | 35% | 0% | 0% |
| C[C@@H]1CCCCN1c1cc(-c2ccc3c(N)n[nH]c3c2)nc(N)n1 [GSK2258759] | 0% | 15% | 0% | 9% | 0% | 0% | 1% | 28% | 0% | 8% |
| O=C(Nc1ccc2c(c1)OCO2)NC1CCN(c2ccnc(Nc3ccc(F)cc3)n2)C1 (centres unmarked) [GSK1379724] | 16% | 30% | 23% | 35% | 0% | 0% | 15% | 13% | 1% | 9% |
| O=C(Nc1ccccc1)Nc1cccc(Oc2ccc3nccn3n2)c1 | 0% | 3% | 0% | 0% | 0% | 0% | 0% | 3% | 7% | 0% |
| CC(C)(C)c1ccc(C(=O)Nc2cn3cc(Cl)ccc3n2)cc1 | 0% | 0% | 0% | 0% | 3% | 0% | 3% | 11% | 6% | 95.8% |
| Cc1cc(NCC(c2ccccc2)c2ccccc2)nc(NCc2ccc(C(F)(F)F)cc2)n1 [GW497681] | 0% | 17% | 3% | 12% | 0% | 0% | 13% | 25% | 0% | 5% |
| Cn1ccc2ncnc(Oc3ccc(Nc4nc5ccccc5[nH]4)cc3)c21 | 0% | 0% | 0% | 0% | 7% | 5% | 2% | 0% | 0% | 14% |
| Fc1cccc(COc2nnc(-c3ccc4c(c3)CCO4)o2)c1 | 0% | 0% | 12% | 18% | 0% | 6% | 0% | 7% | 0% | 8% |

| SMILES | %Inh [1] | %Inh [2] | %Inh [3] | %Inh [4] | %Inh [5] | %Inh [6] | %Inh [7] | %Inh [8] | %Inh [9] | %Inh [10] |
| --- | --- | --- | --- | --- | --- | --- | --- | --- | --- | --- |
| Cc1ccc(NC(=O)Nc2cccc(Cl)c2)cc1-c1ccc(C(=O)Nc2ccncc2)cc1 [GSK1398468] | 28% | 13% | 0% | 7% | 0% | 0% | 7% | 27% | 0% | 0% |
| Fc1cc(Cl)ccc1Nc1ccnc2cc(I)ccc12 [GW551191] | 5% | 0% | 0% | 0% | 0% | 0% | 1% | 14% | 0% | 0% |
| Cc1c(O)cccc1Nc1ccnc2ccc(C(F)(F)F)cc12.Cl [GW466413] | 2% | 7% | 0% | 1% | 0% | 0% | 0% | 0% | 0% | 12% |
| CCCc1ccc(S(=O)(=O)NC2CCN(c3ccnc(Nc4ccc(F)cc4)n3)C2)cc1 (centres unmarked) [GSK1379715] | 6% | 0% | 0% | 0% | 0% | 0% | 0% | 0% | 0% | 12% |
| COc1ccccc1CNC(=O)c1cc(C(=O)c2ccccc2C)c[nH]1 [GSK364507] | 7% | 0% | 0% | 9% | 0% | 0% | 0% | 12% | 0% | 7% |
| CC(C)(C)c1ccc(C(=O)Nc2cn3cc(-c4cccnc4)ccc3n2)cc1 | 24% | 38% | 12% | 4% | 6% | 7% | 24% | 10% | 0% | 21% |
| CS(=O)(=O)c1ccc(-c2c(-c3ncn[nH]3)sc(N3CCOCC3)c2C#N)cc1 | 25% | 16% | 11% | 13% | 14% | 30% | 6% | 11% | 18% | 19% |
| Cl.O=C(Nc1cccc(-c2nn3ncccc3c2-c2ccnc(Nc3cccnc3)n2)c1)c1c(F)cccc1F [GSK312879] | 27% | 3% | 0% | 8% | 0% | 0% | 0% | 13% | 0% | 4% |
| Cc1cc(N2Cc3ccccc3C2)nc(Nc2ccc(S(=O)(=O)N3CCOCC3)cc2)n1.Cl [GSK1669917] | 4% | 9% | 0% | 5% | 0% | 0% | 2% | 20% | 0% | 0% |
| Cc1cccc(-c2cc(Nc3ccncc3)c3ccccc3n2)n1 [GSK223675] | 25% | 26% | 6% | 17% | 0% | 0% | 20% | 26% | 0% | 12% |
| COc1ccc2nc(-c3cccc(C)n3)nc(Nc3ccncc3)c2c1 [GSK204919] | 0% | 2% | 0% | 5% | 0% | 0% | 0% | 3% | 0% | 0% |
| COc1cccc(NC(=O)NC2CCN(c3ccnc(Nc4ccc(F)cc4)n3)C2)c1 (centres unmarked) [GSK1379721] | 27% | 12% | 0% | 10% | 0% | 0% | 6% | 22% | 0% | 18% |
| O=C(Nc1n[nH]c2cc(-c3cccc(F)c3F)ccc12)C1CC1 [SB-733894] | 0% | 12% | 100% | 26% | 19% | 13% | 1% | 7% | 0% | 8% |
| COC(=O)c1c(-c2ccccc2)c2cc(OC)ccc2c(=O)n1Cc1ccccc1 | 0% | 20% | 20% | 19% | 15% | 0% | 13% | 18% | 0% | 16% |
| Cn1cncc1-c1ccc2ncnc(Nc3ccc(OCc4ccccc4)cc3)c2c1 [GW320571] | 11% | 23% | 16% | 23% | 0% | 0% | 9% | 10% | 23% | 0% |
| Clc1cc(Cl)cc(Nc2ccnc(Nc3cc(Cl)cc(Cl)c3)n2)c1 [GSK175726] | 3% | 10% | 0% | 7% | 4% | 0% | 0% | 8% | 0% | 10% |
| COc1cc(Nc2nccc(N3CCC(NC(=O)Nc4cc(C)ccc4C)C3)n2)cc(OC)c1OC (centres unmarked) [GSK1379762] | 14% | 10% | 0% | 17% | 0% | 0% | 0% | 16% | 0% | 21% |
